# From PubChem BioAssay
# Anthrax LF inh2 = Bacillus anthracis LF protease inhibitors, primary screen, biochemical, multiplex microsphere, MLPCN library; Lethal factor (Bacillus anthracis), P15917; multiplex microsphere protease cleavage assay; inhibition, % at 10 µM; 360,000 tested, 0.12% active; AID 588501, 2011
# Autofluor counter = counter-screen for toxin protease inhibitors: compound fluorescence | compound autofluorescence counterscreen, microsphere flow cytometry; hits give high values | fluorescence intensity (no concentration beside the values) | 360,000 tested, 3.1% active; in the data active means fluorescence intensity above about 16000; inconclusive means no clear call, values can overlap the other calls
# PfHsp40 yeast = rescue of yeast from PfHsp40 toxicity, primary screen, S. cerevisiae, ATP luminescence | S. cerevisiae expressing PfHsp40, growth rescue | growth rescue, % at 12.5 µM | 340,000 tested, 0.68% active | AID 504582, 2011; in the data active means growth rescue above about 28%, passing the limit was not always enough; inconclusive means no clear call, values can overlap the other calls;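 further: yeast W303a lacking pdr1 and pdr3 grown in galactose medium; growth measured after three days at 30 °C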
# BoNT-A LC inh2 = BoNT/A light chain protease inhibitors, primary screen, biochemical, flow cytometry, MLPCN library; Botulinum neurotoxin type A light chain protease (Clostridium botulinum A str. ATCC 3502); multiplex microsphere protease substrate cleavage; inhibition, % at 10 µM; 360,000 tested, 0.17% active
# MazF activator = activators of E. coli MazEF toxin-antitoxin RNase, primary screen, biochemical, fluorescence, uHTS; Endoribonuclease toxin MazF (Escherichia coli (strain K12)), P0AE70; FAM/BHQ RNA-DNA oligo cleavage fluorescence, 5 h; activation, % at 20 µM; 350,000 tested, 0.32% active; AID 504720, 2011; in the data active means activation above about 50%
# Target sequence (P0AE70 whole entry, looked up): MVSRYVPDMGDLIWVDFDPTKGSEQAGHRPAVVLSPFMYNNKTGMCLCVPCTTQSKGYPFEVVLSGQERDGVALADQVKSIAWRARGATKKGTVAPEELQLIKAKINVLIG
# BoNT F protease = BoNT/F light chain protease inhibitors, primary screen, biochemical, flow cytometry, MLPCN library; Multiplex microsphere protease cleavage assay; 360,000 tested, 0.22% active; Botulinum neurotoxin type F light chain protease (Clostridium botulinum); inhibition, % at 10 µM; in the data active means inhibition above about 35%, passing the limit was not always enough; inconclusive means no clear call, values can overlap the other calls
# A number is an active result; – = inactive; ? = inconclusive; · = not tested or not shown. Sampled rows, rich in hits. Any-hit rate of the full collection: about 4.3%. Unless noted, no stated cut-off is given here; in the data, active means inhibition above about 30%; inconclusive means no clear call, values can overlap the other calls; inactive means below that.
SMILES,Anthrax LF inh2,Autofluor counter,PfHsp40 yeast,BoNT-A LC inh2,MazF activator,BoNT F protease
CCOc1ccc2nc3ccc4[nH]onc4c3c2c1,–,–,–,?,–,49.5
CC(=O)Nc1cc(C(F)(F)F)ccc1OCCOc1ccccc1,–,21706,–,?,–,–
Cc1cnc(C(=O)OC(C)C(=O)c2c(C)[nH]c3ccccc23)cn1 (stereo unspecified),·,·,–,·,–,·
CCC(C)NCCOCCOc1ccccc1-c1ccccc1 (stereo unspecified),–,23087,–,–,–,–
Cc1ccccc1N=Nc1c(C)[nH]n(-c2ccccc2)c1=O,·,·,·,·,–,·
O=C(CSc1nc2ccccc2c(=O)n1NC(=O)Cc1ccccc1)NCc1ccccc1,–,23372,–,–,–,–
N[C@@H](Cc1c[nH]c2ccccc12)c1nnc(SCc2ccccc2)o1,–,–,–,–,–,–
O=C(Cc1csc(N2CCOCC2)n1)N/N=C/c1ccc(F)cc1,–,20712,–,–,–,–
N#Cc1ccc(C(=O)Nc2ccc(N3CCN(C(=O)c4ccco4)CC3)cc2)c(F)c1,–,24354,–,–,–,–
O=C(c1ccccc1)N1N=C(C(F)(F)F)CC1(O)c1ccccc1 (stereo unspecified),38,–,–,–,–,–
O=C(Nc1ccc(S(=O)(=O)Nc2nccs2)cc1)c1ccc(=O)[nH]c1,–,–,–,–,–,–
N#Cc1nc(COc2ccccc2Cl)oc1NCc1ccc(F)cc1,–,22901,–,–,–,–
Cc1nc(C)c(C(=O)Nc2ccccc2-c2ccccc2)o1,–,23592,–,–,–,–
O=S(=O)(NCC(c1cccnc1)N1CCN(Cc2ccccc2)CC1)c1cc(F)ccc1F (stereo unspecified),–,–,–,–,–,–
CCOc1ccccc1NC(=S)NC(=O)c1ccco1,–,–,74.5,–,–,–
COc1ccc(N2C(=O)[C@@H]3[C@H](C2=O)[C@H](C(C)=O)N2c4ccccc4C=C[C@@H]32)cc1,–,–,–,–,–,?
Cc1ccc(-n2nnnc2SCC(=O)N2CCc3ccccc3C2)c(C)c1,–,–,71,–,–,–
NC(=O)NC(Cc1ccccc1)C(=O)NCCCSc1ccccc1 (stereo unspecified),–,–,–,–,–,–
O=C(CN1C(=O)c2ccccc2C1=O)OC(C(=O)c1ccc(Cl)cc1)c1ccccc1 (stereo unspecified),–,21488,–,–,–,–
NS(=O)(=O)c1ccc(NC(=O)Nc2ccc3c(c2)OCO3)cc1,–,–,–,–,–,–
Cc1cnc(CNC(=O)C2CCC(=O)N(Cc3ccc(Cl)cc3)C2)[nH]1 (stereo unspecified),–,–,–,–,–,–
O=C(NCc1cccs1)c1ccccc1C(=O)NCc1cccs1,–,23472,–,?,–,–
O=C(CCNC(=O)c1ccc(Cl)cc1)Nc1cccc(S(=O)(=O)N2CCCCC2)c1,–,–,–,–,–,–
CCCCCc1ccc(OCCOCCn2c[n+](C)c3ccccc32)c(CCCCC)c1,–,–,55.3,–,–,–
O=C(CSCCOc1ccccc1)NCc1ccncc1,–,–,–,–,–,–
SMILES,Anthrax LF inh2,Autofluor counter,PfHsp40 yeast,BoNT-A LC inh2,MazF activator,BoNT F protease
N#Cc1sc2nc(-c3cccs3)cc(-c3ccc(Cl)cc3)c2c1N,–,16199,–,?,–,–
CCCc1cc(C(=O)N2CCCC(Cc3ccccc3C)(C(=O)OCC)C2)no1 (stereo unspecified),–,–,–,–,–,–
C(=N\Nc1nc(N2CCOCC2)nc(N2CCOCC2)n1)/c1ccncc1,–,–,–,–,–,–
COc1ccc(C(=O)Nc2ccc(C)cn2)c(OC)c1,–,21063,–,–,–,–
COC(=O)Cn1cnc2c(cnn2-c2ccc(C)cc2)c1=O,–,–,–,–,–,–
Nc1c(C(=O)c2ccc(Cl)cc2)sc2nc3c(cc12)CCC3,–,–,–,–,70,–
CN(C)CCO/N=C(\c1ccc(Br)cc1)c1cccnc1,–,21777,–,–,–,?
CCCNC(=O)C1(C)CCCN(Cc2c(F)cccc2F)C1 (stereo unspecified),–,–,·,–,·,–
COc1ccccc1NS(=O)(=O)c1cc([N+](=O)[O-])ccc1N/N=C/c1c(C)[nH]c2ccccc12,–,16725,–,–,–,–
Cc1cc(C)c(NC(=O)C2CCCO2)c(C)c1 (stereo unspecified),–,–,–,–,–,–
O=C(CN1CCN(S(=O)(=O)c2ccc(F)c(F)c2)CC1)Nc1ccccc1C(=O)NC1CC1,–,–,–,–,–,–
O=C(Nc1ccc(S(=O)(=O)Nc2ccccn2)cc1)c1cccc(Br)c1,–,–,–,–,–,–
CCSC1=C(C#N)C(c2ccccc2Cl)CC(=O)N1 (stereo unspecified),–,–,–,–,–,–
COc1ccc(CCN2CC(C(=O)N(C)C3CCOCC3)CCC2=O)cc1 (stereo unspecified),–,–,–,–,–,–
C[C@@H]1Cn2cnc(C(=O)N[C@@H](Cc3c[nH]c4ccccc34)C(=O)OC(C)(C)C)c2C(=O)N1,–,–,·,–,–,–
Cc1c(Cl)cnc(NC(=O)COC(=O)[C@H](C)NC(=O)c2ccccc2)c1Cl,–,?,–,–,–,–
CCC1(C)Cc2ccccc2-c2nc3n(c(=O)c21)CCCCC3 (stereo unspecified),–,21213,–,–,–,–
Cc1ccc(Cl)cc1NC(=O)Nn1cnnc1,–,–,–,–,–,–
CCNc1ccc(Br)cc(C(=O)/C=C/c2c(Cl)cccc2Cl)c1=O,–,–,–,59,–,–
COc1ccc(OC)c(S(=O)(=O)NC2CCCCC2)c1,–,22696,–,–,–,–
COc1ccccc1NC(=O)Cc1nnc(SCC(=O)NC2=NCCS2)n1C,–,–,–,–,–,–
Cc1onc(-c2ccccc2)c1C(=O)OCC(=O)N(C)c1c(N)n(Cc2ccccc2)c(=O)[nH]c1=O,?,?,–,?,–,?
CCC1CCCCN1CCCNC(=O)CCCOc1cc(=O)n(C)c2ccccc12 (stereo unspecified),–,–,–,–,–,–
C/C(=N/Nc1ccc(C(=O)c2c(C)cc3ccccn23)cc1[N+](=O)[O-])c1ccc(O)cc1,–,–,–,–,–,–
COc1ccc(N2CCN(c3oc(COc4ccccc4Cl)nc3C#N)CC2)cc1,–,19893,–,?,–,–
O=C(CC[C@H]1O[C@@H](n2cnc3c(NC(=O)c4ccccc4)ncnc32)[C@H](O)[C@@H]1O)NCCCN1CCOCC1,–,–,·,–,·,–
CCCOc1c(Br)cc(C(=O)OCC(=O)NC2CC2)cc1OC,–,–,–,–,–,–
